Source: PubChem (Milwaukee Institute for Drug Discovery)
Compounds with a hit are over-represented: about 7.6% of the library has one in this group of screens.
Cy5 interf NS3h – enhances or quenches Cy5 fluorescence in NS3h assay | 6% of 16,000 active | AID 720488 | fluorescence interference ratio at 100 µM | Cy5-dT15 DNA with NS3h, fluorescence interference; actives lie on both sides; signal over control mean, under 1 quenches;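 active = compound fluorescence over control fluorescence at most 0.8, a quencher, or at least a set upper limit, an enhancer; inactive = ratio between 0.8 and the set upper limit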
HCV NS3h FP – blocks HCV NS3 helicase binding to DNA | NS3h Cy5-dT15 DNA binding, fluorescence polarization | inhibition, % at 100 µM | AID 687043 | 1.6% of 16,000 active;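 active = inhibition above the average over every tested compound plus 3 SD, cut at about 40% in these data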
A number is an active result; – = inactive.

SMILES | Cy5 interf NS3h | HCV NS3h FP
O=C(Nc1cc(C(F)(F)F)ccc1Cl)C(c1ccccc1)c1ccccc1 | 0.771 | –
Cc1ccc(C(=O)N/C(=C\c2cccc([N+](=O)[O-])c2)C(=O)Nc2ccc(C)c(C)c2)cc1 | 1.2 | –
COc1cccc(NC(=O)/C(=C/c2ccccc2)c2ccccc2)c1 | – | –
CC1CCN(C(=O)c2ccc(I)cc2)CC1 | – | –
COCCOC(=O)C1=C(C)NC2=C(C(=O)CCC2)C1c1ccsc1 (stereo not given) | – | –
O=C(Nc1ccccc1Br)NS(=O)(=O)c1ccccc1Cl | – | –
Cc1ccc(C)c(COc2cc3oc(=O)c4c(c3cc2Cl)CCC4)c1 | – | –
O=C(NCc1ccccn1)c1c(O)c2ccccc2[nH]c1=O | – | –
COCCNC(=O)Nc1ccc2nccnc2c1 | – | –
CC1=C(C(=O)Nc2ccc(C)cc2)C(c2ccccc2Br)NC(=S)N1 (stereo not given) | – | –
COc1ccc(CN2CCN(CC3CC4C=CC3C4)CC2)cc1Br (stereo not given) | 0.749 | –
COc1ccc(C(=O)Nc2ccc(C(=O)O)cc2)cc1 | 1.2 | –
O=C1C2ON(c3ccccc3)C(c3cccc(Br)c3)C2C(=O)N1c1ccccc1 (stereo not given) | – | –
O=C(Nc1cccc(O)c1)/C(=C/c1cccc([N+](=O)[O-])c1)NC(=O)c1ccccc1 | – | –
COc1cc(/C=C2/SC(=S)N(CCC(=O)Nc3ccc(C(C)=O)cc3)C2=O)cc(OC)c1OC | 0.63 | –
CCN1C(=O)/C(=C\c2cccc(OCCOc3cccc(OC)c3)c2)SC1=S | – | –
COc1ccc(CN2CCN(C(=O)c3cccs3)CC2)cc1Br | – | –
Cc1ccc(N2NC(=O)/C(=C/c3ccc(Cl)cc3)C2=O)cc1 | 0.68 | –
CCOC(=O)c1ccc(NC(=O)CN(c2cccc(Cl)c2)S(=O)(=O)c2ccccc2)cc1 | – | –
COc1ccc(/C=C2/N=C(c3ccc(Br)cc3)OC2=O)cc1 | 1.21 | –
CC(=O)N(C)N1c2ccccc2CCc2ccccc21 | – | –
O=C(CP(=O)(c1ccccc1)c1ccccc1)c1ccccc1 | – | –
CC(=O)Nc1ccc(C(=O)Nc2ccc([N+](=O)[O-])cc2)cc1 | 0.74 | –
CCCCOc1ccc(NC(=O)CCSc2nccn2C)cc1 | 0.69 | –
COCCCNC(=O)CN(c1cccc([N+](=O)[O-])c1)S(=O)(=O)c1ccccc1 | 0.726 | –
SMILES | Cy5 interf NS3h | HCV NS3h FP
O=C(Cc1ccc(Cl)cc1)Nc1cccnc1 | 0.714 | –
CCOC(=O)C1=C(C)NC(C)=C(C(=O)OC)C1c1cc(Cl)cc(Cl)c1OC (stereo not given) | 0.787 | –
O=C(O)CCC(=O)Nc1ccc(S(=O)(=O)N2CCCCCC2)cc1 | – | –
O=C1NC(=Nc2ccc(Br)cc2)S/C1=C\c1ccc(O)cc1 | – | –
O=C(Nc1ccc(-c2nc3ccccc3c(=O)o2)cc1)c1ccccc1F | – | –
CC(=O)CC(=O)NC(C)c1ccccc1 (stereo not given) | – | –
Cc1cccc(-n2c(O)c(C3=c4ccccc4=NC3=O)sc2=O)c1 | – | –
C=CCc1c(C)nc2cc(-c3ccc(C)cc3)[nH]n2c1=O | 1.22 | 62.5
Cc1ccc(NC(=O)c2ccc(OC3CSC3)cc2)cc1 | – | –
C/C(=N/N=C1\NC(=O)C(CC(=O)Nc2ccccc2C)S1)c1ccc(F)cc1 (stereo not given) | – | –
O=C(NCc1ccc(Cl)cc1)c1ccc(I)cc1 | – | –
COCP(=O)(c1ccccc1)c1ccccc1 | – | –
CCOc1ccc(C(=O)NCCNc2ccc(Cl)cc2[N+](=O)[O-])cc1Br | – | –
O=C(O)c1cnn2c1NC(c1cccs1)CC2C(F)(F)F (stereo not given) | – | –
Cc1ccccc1N1C(=O)NC(=O)/C(=C\c2cc(C)n(-c3cccnc3)c2C)C1=O | – | –
CC(=O)N1CCN(c2nc(-c3ccccc3)c3cc(Cl)ccc3n2)CC1 | – | –
COc1ccc(-c2cn3ccccc3n2)cc1Br | 0.79 | –
Cc1ccc(NC(=O)Cn2cnc3c2c(=O)n(C)c(=O)n3C)nc1 | – | –
O=C1Nc2ccc([N+](=O)[O-])cc2C1=Nc1ccc(-c2ccc(N=C3C(=O)Nc4ccc([N+](=O)[O-])cc43)cc2)cc1 | 0.77 | –
O=C(NC1CCS(=O)(=O)C1)/C(=C\c1ccc(Br)cc1)NC(=O)c1ccccc1 (stereo not given) | 1.3 | –
CCOc1ccc(NC(=S)NC(=O)/C=C/c2ccc(OC)c(OC)c2)c([N+](=O)[O-])c1 | 0.801 | –
O=C1C(=C2c3ccccc3C(=O)C2C2c3ccccc3Oc3ccccc32)C(=O)c2ccccc21 (stereo not given) | 0.796 | –
COc1cc(/C=N\Nc2ccc([N+](=O)[O-])cc2)ccc1OC(C)=O | – | –
